Measured values reported in PubChem BioAssay (EPA / NIEHS).
Records with an inconclusive call do not appear. Calls of active or inactive are those of the source. The calls were made as follows, unless noted: active = hit-call score of the fitted dose curve at least 0.9, where 1 is the maximum; inconclusive = response in the unintended direction; inactive = score below 0.9.

Assays:
[1] = TOX21_p53_BLA_p2_viability: Viability Assessment in the Tox21 HCT-116 p53 Agonism Beta-lactamase Assay, Phase 2 (AID 2283591);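 also: compound exposure lasted 16 h at 37 °C; actives lower the ATP signal meaning cytotoxicity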
Summary of the method: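 HCT116 p53-bla cells, 4000/well, dosed after 5 h plating (217-fold dilution of DMSO stocks) and incubated 16 h at 37C. Viability taken as cellular ATP by CellTiter-Glo luminescence after 30 min RT; signal loss marks cytotoxicity.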

[2] = molecular target: Cellular tumor antigen p53 (Homo sapiens) (UniProt P04637); experiment: TOX21_p53_BLA_p2_ratio: Tox21 HCT-116 p53 Agonism Beta-lactamase Assay, Ratio, Phase 2 (AID 2283592)
Summary of the method: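 Ratio endpoint: beta-lactamase cleavage of CCF4-AM, blue (460 nm) over green (530 nm). HCT116 reporter line; 16 h treatment, 37C; substrate 2 h RT.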

[3] = TOX21_p53_BLA_p3_viability: Viability Assessment in the Tox21 HCT-116 p53 Agonism Beta-lactamase Assay, Phase 3 (AID 2283593);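 also: cells exposed to compound for 16 h before reading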
Summary of the method: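 HCT116 cells, 4000/well, dosed 5 h after plating by pin transfer (217-fold dilution from DMSO stock) and incubated 16 h at 37C, 5% CO2. Viability read as ATP luminescence with CellTiter-Glo after 30 min at room temperature.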

[4] = molecular target: Cellular tumor antigen p53 (Homo sapiens) (UniProt P04637); experiment: TOX21_p53_BLA_p3_ratio: Tox21 HCT-116 p53 Agonism Beta-lactamase Assay, Ratio, Phase 3 (AID 2283596)
Summary of the method: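 Cells were seeded at 4000/well, rested 5 h at 37C, then dosed with DMSO compound solutions (217-fold dilution) for 16 h. CCF4-AM substrate was loaded for 2 h at room temperature, and the 460/530 nm emission ratio was fitted for gain of signal versus DMSO.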

[5] = TOX21_p53_BLA_p4_viability: Viability Assessment in the Tox21 HCT-116 p53 Agonism Beta-lactamase Assay, Phase 4 (AID 2283597);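 also: hits lower the luminescence signal meaning cytotoxicity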
Summary of the method: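 Cytotoxicity was inferred from loss of CellTiter-Glo luminescence. HCT116 cells had been dosed with compounds after 5 h plating, incubated 16 h at 37C and 5% CO2, and exposed to the CCF4-AM substrate for 2 h.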

[6] = molecular target: Cellular tumor antigen p53 (Homo sapiens) (UniProt P04637); experiment: TOX21_p53_BLA_p4_ratio: Tox21 HCT-116 p53 Agonism Beta-lactamase Assay, Ratio, Phase 4 (AID 2283601)
Summary of the method: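 HCT-116 p53 beta-lactamase reporter cells (4000/well) preincubated 5 h, then compound (217-fold dilution of DMSO stock) for 16 h at 37C. CCF4-AM substrate added 2 h at room temperature; 460/530 nm emission ratio fitted upward versus DMSO.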

[7] = molecular target: Cellular tumor antigen p53 (Homo sapiens) (UniProt P04637); experiment: TOX21_p53_BLA_p5_ratio: Tox21 HCT-116 p53 Agonism Beta-lactamase Assay, Ratio, Phase 5 (AID 2283599)
Summary of the method: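 HCT-116 p53-bla cells (4000/well) plated 5 h, dosed with compound (217-fold DMSO dilution) for 16 h at 37 C; CCF4-AM substrate 2 h at room temperature. Activity is the 460/530 nm emission ratio (405 nm excitation), fitted in gain-of-signal direction versus DMSO.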

[8] = TOX21_p53_BLA_p5_viability: Viability Assessment in the Tox21 HCT-116 p53 Agonism Beta-lactamase Assay, Phase 5 (AID 2283600)
Summary of the method: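 Luciferase-coupled ATP quantitation of cells treated for 16 h (37C, 5% CO2) with test chemicals delivered in DMSO via a 217-fold dilution; 4000 cells/well; reagent incubated 30 min at room temperature before luminescence reading.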

[9] = CCTE_Harrill_HTTr_Viability_MCF7: CCTE's 6-hour Cell Viability Assessment for the High-Throughput Transcriptomics (HTTr) Platform, in MCF-7 cells cultured in DMEM + 10% fetal bovine serum, Harrill Lab (AID 2284010; active = hit-call score of the fitted dose curve at least 0.9, where 1 is the maximum; inactive = score below 0.9)
Summary of the method: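 Propidium iodide exclusion, imaged by high-content analysis, gauged viability after a six-hour exposure across eight concentrations. Cells were MCF-7 grown in DMEM with 10% fetal bovine serum; fits run in both directions against DMSO.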

[10] = CCTE_Harrill_HTTr_Apoptosis_MCF7: CCTE's 6-hour Apoptosis Assessment for the High-Throughput Transcriptomics (HTTr) Platform, in MCF-7 cells cultured in DMEM + 10% fetal bovine serum, Harrill Lab (AID 2284011; active = hit-call score of the fitted dose curve at least 0.9, where 1 is the maximum; inactive = score below 0.9)
Summary of the method: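 MCF-7 cells in DMEM + 10% fetal bovine serum were exposed to chemicals for 6 hours over an eight-point dilution series. Caspase-3/7 activation was imaged by high content imaging with CellEvent Caspase 3/7 Green; bidirectional fitting used DMSO as baseline.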

[11] = CCTE_Harrill_HTTr_CellCount_MCF7: CCTE's Cell Proliferation Assessment for the High-Throughput Transcriptomics (HTTr) Platform, Harrill Lab (AID 2284012);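 also: cells exposed to compound for six hours; intended direction is loss of nuclei count meaning fewer cells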
Summary of the method: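 Cell count from high-content imaging of Hoechst-labeled nuclei serves as viability/growth readout. Chemicals were applied to MCF-7 cells in eight concentrations for six hours, with fitting in both directions relative to DMSO.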

Measured: outcome

Cellular tumor antigen p53 (Homo sapiens), sequence (P04637 whole entry, looked up): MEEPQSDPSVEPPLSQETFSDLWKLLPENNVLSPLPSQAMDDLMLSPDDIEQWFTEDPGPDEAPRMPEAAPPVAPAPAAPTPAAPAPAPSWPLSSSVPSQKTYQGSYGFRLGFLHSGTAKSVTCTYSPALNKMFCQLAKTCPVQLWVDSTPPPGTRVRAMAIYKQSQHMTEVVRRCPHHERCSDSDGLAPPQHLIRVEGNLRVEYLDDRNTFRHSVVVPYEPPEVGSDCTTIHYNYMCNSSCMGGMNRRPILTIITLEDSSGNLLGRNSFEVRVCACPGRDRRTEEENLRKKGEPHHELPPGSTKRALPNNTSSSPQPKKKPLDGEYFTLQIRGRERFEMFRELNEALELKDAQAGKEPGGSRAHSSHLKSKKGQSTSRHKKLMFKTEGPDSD

CN(C)CCc1c[nH]c2ccc(CS(=O)(=O)N3CCCC3)cc12
inactive: [1] | [2] | [3] | [4] | [5] | [6]

O=C(CO)[C@@H](O)[C@H](O)[C@H](O)CO
inactive: [1] | [2] | [3] | [4] | [5] | [6]

CC(=O)Nc1ccc(C)cc1
inactive: [1] | [2] | [3] | [4] | [5] | [6]

CC(C)(C)C(=O)OCOC(=O)C1N2C(=O)CC2S(=O)(=O)C1(C)C (centres undefined)
inactive: [1] | [2] | [3] | [4] | [5] | [6]

CCCNC(C)C(=O)Nc1ccccc1C (centres undefined)
inactive: [1] | [2] | [3] | [4] | [7]

OCCSc1ccccc1
inactive: [1] | [2] | [3] | [4] | [5] | [6]

Cc1ccccc1C#N
inactive: [1] | [2] | [3] | [4] | [7]

CC(=O)NCCCS(=O)(=O)O
not listed: [7]
inactive: all other assays above

Nc1cc(-c2ccncc2)c[nH]c1=O
not listed: [7] | [11]
inactive: all other assays above

CN(C)[C@@H]1C(=O)C(C(=O)NCN2CCCC2)=C(O)[C@@]2(O)C(=O)C3=C(O)c4c(O)cccc4[C@@](C)(O)C3C[C@@H]12 (some centres undefined)
inactive: [1] | [2] | [3] | [4] | [5] | [6]

N#CCC(=O)O
not listed: [6] | [7]
inactive: all other assays above
